Source: PubChem (National Center for Advancing Translational Sciences (NCATS))
Shown is part of a subset that was picked to be rich in hits.
MLL CXXC-DNA inh – MLL CXXC-DNA interaction inhibition; Q03164; MLL-CXXC / FITC-HOXA9 DNA fluorescence polarization; Potency, µM (top dose mostly 115 µM), for inactives: at the top dose activity change, negative = inhibition, most hits filed as inhibitors; actives 0.037% (n = 290,000); active means well fitted inhibition curve with a large enough effect in the polarisation, with a control signal flat, not every such curve was filed as active; inconclusive means small, poorly fitted or top-dose-only effect, or effect the other way, or a change in a side signal; inactive means no such curve, though single readings can be large or run the other way; the % refers to the polarisation; further: potency means the concentration at half of the fitted maximal effect
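Steps: dispense CXXC domain solution (7 uM) → pin compounds or unlabeled HOX-A9 DNA control → 5 min ambient → add FLSN-HOX-A9 solution (50 nM) → spin → 30 min ambient → fluorescence polarization. Tris pH 7.5/NaCl/DTT/BSA buffer.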
Menin-MLL TR inh – displaces Texas Red mutant MLL peptide from human menin. Menin + Texas Red MLL mutant peptide, fluorescence polarization. Potency, µM (doses to about 61.6 µM), inactives show at the top dose FP activity change, negative = inhibition, hits mostly inhibitors. actives 0.23% (n = 270,000); active means well fitted inhibition curve with a large enough effect in the polarisation, with a control signal flat, not every such curve was filed as active; inconclusive means small, poorly fitted or top-dose-only effect, or effect the other way, or a change in a side signal; inactive means no such curve, though single readings can be large or run the other way; the % refers to the polarisation; further: potency means the concentration at half of the fitted maximal effect; % of control where 0% means no effect
Menin-MLL FL inh – inhibitors of human menin-MLL interaction, wild-type MLL peptide. Fluorescence polarization, fluorescein-MLL peptide displacement from menin. FP activity change, % at 61.4 µM. 290,000 tested, under 10 active. AID 1766; active means well fitted curve in the direction sought with a large enough effect in the polarisation, not every such curve was filed as active; inconclusive means small, poorly fitted or top-dose-only effect, or effect the other way, or a change in a side signal; inactive means no such curve, though single readings can be large or run the other way; the % refers to the polarisation; further: % of control where 0% means no effect
GLA inh pH 4.5 – blocks human alpha-galactosidase A at pH 4.5; P06280; purified enzyme, 4-MU-alpha-Gal fluorescence, pH 4.5; activity change, negative = inhibition, % at 105 µM; 230,000 tested, under 10 active; AID 1467;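 further: 0% = full activity with enzyme and -100% = basal without enzyme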
Target sequence (P06280 whole entry, looked up): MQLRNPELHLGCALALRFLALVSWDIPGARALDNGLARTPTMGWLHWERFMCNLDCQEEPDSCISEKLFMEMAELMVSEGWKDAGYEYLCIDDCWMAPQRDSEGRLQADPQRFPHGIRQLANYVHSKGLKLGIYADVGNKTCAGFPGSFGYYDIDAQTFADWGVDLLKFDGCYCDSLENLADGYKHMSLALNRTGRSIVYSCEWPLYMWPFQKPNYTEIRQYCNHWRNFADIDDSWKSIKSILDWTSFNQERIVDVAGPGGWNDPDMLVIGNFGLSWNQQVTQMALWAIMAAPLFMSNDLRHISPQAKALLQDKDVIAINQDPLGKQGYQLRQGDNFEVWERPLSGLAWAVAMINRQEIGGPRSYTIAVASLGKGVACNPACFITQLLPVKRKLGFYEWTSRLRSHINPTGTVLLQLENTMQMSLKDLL
a7 integrin act – activators of alpha7 integrin expression for muscular dystrophy; alpha7betagal myoblasts, beta-gal FDG fluorescence, 48 h; Potency, µM (top dose mostly 38.3 µM), for the others: at the top dose activation, actives largely listed as activators; actives 0.064% (n = 350,000);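 further: potency means the concentration at half of the fitted maximal effect; 100% = response of the positive control SU9516; nearly all actives have a fitted effect of over 60% in size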
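alpha7betagal+/- myoblasts (passage 13, 250/well) treated 48 h at 37C with compounds at 1:260 dilution of DMSO stock. Lysed, then beta-galactosidase activity read as FDG fluorescence (ex 480/em 540) after 30 min, with pre-read for autofluorescence.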
GLA spleen mod – inhibits or activates alpha-galactosidase in human spleen homogenate. P06280. human spleen homogenate, 4MU-alpha-Gal fluorescence, 40 min. Potency, µM (doses to about 80 µM), for the others: top-dose activity change, negative = inhibition, usual class: inhibitors. actives 0.008% (n = 240,000);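 further: potency means the concentration at half of the fitted maximal effect; 0% = enzyme with vehicle and -100% = no enzyme basal signal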
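qHTS titration in buffer at pH 5.0. Alpha-galactosidase activity in spleen homogenate was measured via 4-methylumbelliferone release from 1 mM fluorogenic substrate after 40 min at 37C and a pH 10 stop. AC50 came from Hill fits of control-normalized data.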
MLL CXXC FP-Fl – inhibitors of human MLL CXXC domain-DNA interaction | shares compounds with MLL CXXC-DNA inh | actives 70% (n = 200) | MLL CXXC-DNA binding, fluorescein FP | Potency, µM (top dose mostly 345 µM), for the others: at the top dose activity change, negative = inhibition, hits mostly inhibitors; further: potency means the concentration at half of the fitted maximal effect; nearly all actives have a fitted effect of over 80% in size
MLL CXXC FP-TR – disrupts human MLL CXXC domain binding to DNA, Texas Red | MLL CXXC-DNA binding, Texas Red fluorescence polarization | actives 40% (n = 200) | shares compounds with MLL CXXC-DNA inh | Potency, µM (series often up to 345 µM), for the others: top-dose activity change, negative = inhibition, hits mostly inhibitors; further: potency means the concentration at half of the fitted maximal effect; on the % scale 0 is the no-effect control and ±100 the full control effect; nearly all actives have a fitted effect of over 75% in size
MLL CXXC HTRF – MLL CXXC-DNA interaction inhibition, HTRF readout; actives 30% (n = 210); MLL CXXC-DNA binding, HTRF, biochemical; shares compounds with MLL CXXC-DNA inh; Potency, µM (doses to about 172 µM), for the others: at the highest dose activity change, negative = inhibition, hits mostly inhibitors; further: on the % scale 0 is the no-effect control and ±100 the full control effect; nearly all actives have a fitted effect of over 80% in size
Numbers without * were called inactive; ? = inconclusive; . = not tested or not shown. Unless noted, the call rests on the fitted dose curve; in most records, active means well fitted curve in the direction sought with a large enough effect; inconclusive means small, poorly fitted or top-dose-only effect, or another doubt; inactive means no such curve, though single readings can be large; an effect the other way counts as inactive or inconclusive.

SMILES	MLL CXXC-DNA inh	Menin-MLL TR inh	Menin-MLL FL inh	GLA inh pH 4.5	a7 integrin act	GLA spleen mod	MLL CXXC FP-Fl	MLL CXXC FP-TR	MLL CXXC HTRF
CCn1nc(-c2cccs2)nc2c(=O)n(C)c(=O)nc1-2	?	?	-11	-1	-58%	3%	?	?	47%
C[C@]12O[C@H](C[C@]1(O)CO)n1c3ccccc3c3c4c(c5c6ccccc6n2c5c31)CNC4=O	-4%	?	3	.	.	.	.	.	.
Cc1cc(I)ccc1Nc1c(C(=O)NOCC2CC2)cc(F)c(F)c1F	.	?	0	.	.	0%	.	.	.
Cc1cc(/C=C2\C(=O)NC(=O)N(c3ccc(Br)cc3)C2=O)c(C)n1-c1cc(C(=O)O)cc(C(=O)O)c1	7.9µM*	21%	24	.	-9%	.	18µM*	40µM*	39µM*
O=C1NC(=O)N(c2ccc3c(c2)OCO3)C(=O)/C1=C/c1ccc(N2CCCCC2)o1	?	-7%	?	-9	5%	2%	.	.	.
COc1ccc2c(c1)CCC1C2CC[C@@]2(C)C1CC[C@@H]2NCCCCCCN1C(=O)C=CC1=O (some centres undefined)	5%	-9%	5	-1	.	1%	.	.	.
CCC(CO)NC(=O)[C@@H]1C=C2c3cccc4[nH]cc(c34)C[C@H]2N(C)C1 (some centres undefined)	35µM*	-17%	?	0	.	-7%	159µM*	?	24%
Cc1cc(/C=C2\C(=O)NC(=O)N(c3cccc(F)c3)C2=O)c(C)n1-c1cc(C(=O)O)cc(C(=O)O)c1	16µM*	4%	4	-17	?	7%	89µM*	?	122µM*
O=C(Nc1cc(C(F)(F)F)cc(C(F)(F)F)c1)c1cc(Cl)ccc1O	.	?	-1	.	.	29%	.	.	.
O=C1NC(=O)N(c2ccc3c(c2)OCO3)C(=O)/C1=C\c1ccc(-c2ccccc2C(=O)O)o1	14µM*	.	23	-3	14%	2%	14µM*	45µM*	19µM*
